Screening data as filed in PubChem BioAssay.
Gal4-VP16 FLuc: VP16 counterscreen qHTS for inhibitors of ROR gamma transcriptional activity; Potency, µM (doses to about 53.6 µM), without a hit: at the top dose activity, negative = inhibition, usual class: inhibitors; AID 2546, 2010; 3.5% of 310,000 active; Drosophila S2 Gal4-VP16 UAS-luciferase, luminescence, 20 h;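 also: Gal4-VP16 expression switched on by copper sulfate through the metallothionein promoter; potency is read from the fitted curve at half-maximal effect; nearly all actives have a fitted effect of over 50% in size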
LDHA inh: qHTS assay for inhibitors of human lactate dehydrogenase. L-lactate dehydrogenase A chain (Homo sapiens), P00338. purified LDHA, NADH/diaphorase-resazurin fluorescence; stronger effect = lower value. activity change, % (values are at about 110 or 230 µM). 0.15% of 480,000 active; in the data active = activity change below about -30%; inconclusive = mostly about -25% to -30%;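 also: plate controls were DMSO wells for no effect and wells without enzyme for full effect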
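Remaining NADH was detected by diaphorase (0.133 mg/mL) converting 37 µM resazurin to fluorescent resorufin, read at 0 and 20 minutes. The preceding 5-minute room-temperature reaction used 2 nM LDHA, 0.2 mM sodium pyruvate and 0.06 mM NADH at pH 7.4.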
TDP1 cell CPT: qHTS for Inhibitors of human tyrosyl-DNA phosphodiesterase 1 (TDP1): qHTS in cells in presence of CPT | chicken DT40 Tdp1-/-;hTDP1 cells + 20 nM CPT, ATP luminescence, 48 h | Potency, µM (top dose mostly 46.2 µM), for the others: top-dose activity change, negative = growth inhibition, hits mostly inhibitors | 12% of 420,000 active; also: potency is read from the fitted curve at half-maximal effect; nearly all actives have a fitted effect of over 55% in size
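Chicken DT40 Tdp1-/- cells stably complemented with human TDP1 were seeded at 400 cells/well in medium containing 20 nM camptothecin, exposed to pin-transferred compounds, and grown at 37 °C for at least 48 hr. Viability was read as ATP luminescence.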
IL1B secr inh: qHTS for Inhibitors of Inflammasome Signaling: IL-1-beta AlphaLISA Primary Screen. THP-1 LPS/ATP IL-1B secretion, AlphaLISA, 16 h; stronger effect = lower value. activity change, % at 57.5 µM. 4.7% of 360,000 active. AID 743279, 2014; in the data active = activity change below about -50%; inconclusive = mostly about -30% to -49%
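THP-1 cells pretreated 1 hr with compounds (up to 57.5 uM final), then stimulated with LPS (250 ng/mL final) plus ATP (1.25 mM final); secreted IL-1B measured by AlphaLISA after 16 hr, decreased signal indicating inhibition.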
TDP1 cell noCPT: qHTS for Inhibitors of human tyrosyl-DNA phosphodiesterase 1 (TDP1): qHTS in cells in absence of CPT. AID 686978, 2013. 15% of 420,000 active. Potency, µM (titrated, usually from 46.2 µM), inactives show at the top dose activity change, negative = growth inhibition, hits mostly inhibitors. DT40 Tdp1-/- hTDP1 cells, no CPT, ATP luminescence, 48 h; also: potency is read from the fitted curve at half-maximal effect; nearly all actives have a fitted effect of over 55% in size
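Growth of hTDP1-complemented DT40 Tdp1-knockout cells is measured by ATP luminescence after at least 48 hr compound exposure at 37 °C, with DMSO substituting for the 20 nM CPT used in the parallel screen.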
RORg inh: qHTS for inhibitors of ROR gamma transcriptional activity; Nuclear receptor ROR-gamma (Mus musculus), P51450; Drosophila S2 Gal4-RORgamma UAS-luciferase reporter, 20 h; Potency, µM (top dose mostly 53.6 µM), inactives show at the highest dose activity change, negative = inhibition, hits mostly inhibitors; 5.4% of 310,000 active; AID 2551, 2010; also: potency is read from the fitted curve at half-maximal effect; nearly all actives have a fitted effect of over 60% in size
Target sequence (P51450 whole entry, looked up, the tested form may be a part): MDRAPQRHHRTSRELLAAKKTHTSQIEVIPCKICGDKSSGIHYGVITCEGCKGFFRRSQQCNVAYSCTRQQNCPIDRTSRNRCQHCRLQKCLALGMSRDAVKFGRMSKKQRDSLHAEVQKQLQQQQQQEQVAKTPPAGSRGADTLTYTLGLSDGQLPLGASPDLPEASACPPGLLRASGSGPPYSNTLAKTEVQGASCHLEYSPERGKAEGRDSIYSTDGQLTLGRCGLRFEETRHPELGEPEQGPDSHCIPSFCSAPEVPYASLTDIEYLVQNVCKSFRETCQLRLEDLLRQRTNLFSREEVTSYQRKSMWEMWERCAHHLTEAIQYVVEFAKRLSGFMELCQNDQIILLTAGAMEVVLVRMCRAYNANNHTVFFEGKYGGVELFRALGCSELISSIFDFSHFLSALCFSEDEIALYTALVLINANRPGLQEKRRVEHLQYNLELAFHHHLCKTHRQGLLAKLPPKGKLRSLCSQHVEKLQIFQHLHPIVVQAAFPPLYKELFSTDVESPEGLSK
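Luminescence from a UAS-regulated Photinus luciferase reporter in stably transfected Drosophila Schneider cells is measured; decreased signal marks ROR gamma inhibition. Fusion expression is induced by 700 uM copper sulfate for 20 hr.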
* hit, by the source's call; ? = inconclusive; . = no result given; [ ] = dose if it differs, or a comment. Only some compounds are listed: those with a hit (about 18% of all), similar ones and a draw of the others. Unless noted, calls follow the shape of the dose curve; as a rule, active = well fitted curve in the direction sought with a large enough effect; inconclusive = small, poorly fitted or top-dose-only effect, or another doubt; inactive = no such curve, though single readings can be large; an effect the other way counts as inactive or inconclusive. Unless noted, % is scaled to controls: 0 for no effect and ±100 for the full control effect.

SMILES	Gal4-VP16 FLuc	LDHA inh	TDP1 cell CPT	IL1B secr inh	TDP1 cell noCPT	RORg inh
COc1ccc(CN(CCC(c2ccco2)C(C)C)C(C)=O)cc1OC (stereo unspecified)	28.3%	-0.4	?	-12.9	?	?
O=C(CSc1nc2nc[nH]c2c(=O)[nH]1)c1ccc(F)cc1	.	-5.7	.	.	.	.
CCOC(=O)CCN(CC1CC1)C(=O)Cc1cccs1	.	3.7	.	.	.	.
O=C1CC(c2cccc(Cl)c2)Cc2nc(N3CCOCC3)ncc21 (stereo unspecified)	-10.7%	0.5	?	12.8	20.6µM*	-19.5%
NC1=NC[C@@H](Cc2ccc(O)cc2)N1CCc1cc(C(F)(F)F)cc(C(F)(F)F)c1	1.9%	0.3	?	?	20.6µM*	24.2%
Cc1ccc(S(=O)(=O)c2nnn3c2nc(NCc2ccc4c(c2)OCO4)c2sccc23)cc1	.	-0.9	?	.	13µM*	.
O=S1(=O)CCN(C2CCCCC2)c2c(F)nc(F)c(F)c21	.	-22.0	.	.	.	.
CCCOc1c(Br)cc(/C=C(/C#N)C(=O)OCC)cc1OC	.	4.8	.	.	.	.
CCNc1nc(SCC(=O)Nc2ccc(Cl)c(Cl)c2)nc(N(C)C)n1	4.4%[10 µM]	-4.1	?	13.2	14.6µM*	-25.6%
CCc1cc2c(cc3c(=O)n(CC(=O)N4CCC(C)CC4)nc(CC)n32)s1	.	-2.8	16.4µM*	.	?	.
CC(C)CC(CO)N1CCN(C(=O)c2ccc(Cl)c(Cl)c2)CCC1=O (stereo unspecified)	.	-5.0	?	-3.9	-6.4%	.
Cc1ccc(-c2[nH]c3ccccc3c2SCCN)cc1	-7.2%	-0.9	?	-65.1*	14.6µM*	-13.9%
CN(CC(=O)Nc1cccc(F)c1)C(=O)c1ccccc1CCc1ccccc1	.	-0.9	14.6µM*	-0.5	20.6µM*	.
COc1ccc(-c2cc(N)n(S(=O)(=O)c3c(F)c(F)c(F)c(F)c3F)n2)cc1OC	7.08µM*	4.0	0.184µM*	-86.8*	0.82µM*	?
CC1=NN(C(N)=S)C(=O)C1N=Nc1ccc(S(N)(=O)=O)cc1 (stereo unspecified)	?	-4.7	-7.7%	0.1	-9.1%	-9.8%[1.91 µM]
Cc1cc(C)n(-c2nc(NCCCN(C)C)c3c4c(sc3n2)CCCC4)n1	7.08µM*	-2.8	?	-28.4	?	3.98µM*
C/C(=N\NC(=O)c1ccc(O)cc1)c1cccc(NC(=O)c2ccc(Cl)cc2)c1	.	-6.4	?	-96.5*	11.6µM*	.
COc1ccc(-c2nnc(SCC(=O)Nc3nncs3)o2)cc1	8.91µM*	-2.3	7.3%	5.0	-3.7%	7.08µM*
CCN(CC)c1ccc(-c2nnc(SC(C)C(=O)NC3CCCCCC3)o2)cc1 (stereo unspecified)	.	-8.5	.	.	.	.
COc1ccc(N(Cc2ccccc2)C(=O)c2nc(SC)ncc2Cl)cc1	.	-0.3	10.3µM*	.	5.17µM*	.
CCOC(=O)N1CCN(S(=O)(=O)c2cc(OCC)c(C)cc2OCC)CC1	.	-18.4	.	.	.	.
CCN1C(=O)[C@H]2[C@@H](c3ccc(-c4cccc(Cl)c4)c(OC)c3)N[C@@](C)(C(=O)OC)[C@H]2C1=O	.	0.2	13µM*	-7.3	?	.
O=C(N/N=C/c1ccc(N2CCCCC2)o1)c1ccccc1	5.01µM*	19.0	9.2µM*	-95.5*	11.6µM*	5.01µM*
Cc1cccc(-c2nc(SCCCOc3ccc(Cl)c(C)c3)n3[nH]c(=O)cc3n2)c1	.	-7.5	?	.	?	.
c1cc2nc(C34CC5CC(CC(C5)C3)C4)[nH]c2cn1	-8.5%	-32.6*	?	0.0	-14.6%	12.6%
SMILES	Gal4-VP16 FLuc	LDHA inh	TDP1 cell CPT	IL1B secr inh	TDP1 cell noCPT	RORg inh
Cc1ccc2nc(C)c(CN3CCN(c4ccc([N+](=O)[O-])cc4Cl)CC3)n2c1	7.08µM*	.	.	.	.	14.1µM*
COc1ccc(CNC(=O)CN(C(=O)c2cc3sccc3n2C)C2CCCC2)cc1	-27.4%	-4.3	?	?	12.6µM*	7.1%
CCCCN(C)CCCNC(=O)c1cc(-c2cccnc2)nc2ccccc12	-2.4%	-12.0	2.6%	4.8	8.6%	-0.4%
Cc1nc(-c2cc3ccc(OC(=O)CC(C)C)cc3oc2=O)cs1	.	-9.9	.	.	.	.
COc1ccc(-c2onc(C)c2-c2cnn(-c3ccccc3)c2)c(O)c1	12.3%	0.2	?	-17.6	20.6µM*	-0.6%
COc1cc(/C=C2\SC(=S)N(CCC(=O)NCCc3ccccc3)C2=O)cc(OC)c1OC	-6.3%	-2.0	10.7%	0.0	-23.5%	-44.7%
COc1ccc(CC(=O)N2CCN(c3ccccn3)CC2)cc1OC	2.1%	-4.0	-17.4%	13.2	-5.6%	10.8%
Cc1oc2cc(OCC(=O)NCCCOC(C)C)ccc2c(=O)c1-c1ccccc1	.	1.4	.	.	.	.
Cc1ccccc1NC(=O)CSc1cccs1	.	1.4	.	.	.	.
COc1ccc(C2NC(=O)NC(c3ccccc3)=C2c2nc3ccccc3s2)cc1 (stereo unspecified)	-7.2%	-0.1	14.1µM*	?	?	1.1%
Cc1cc(C)c(NC(=O)C2CCCC2)c(C)c1	.	7.7	.	.	.	.
COc1ccc(-c2noc(N3CCC(C(=O)Nc4cccc(C)c4C)CC3)n2)cc1	.	-0.3	?	.	14.6µM*	.
Cc1ccc2nc3n(c(=O)c2c1)-c1cc2ccccc2cc1C(=O)NC3Cc1ccc(O)cc1 (stereo unspecified)	.	4.5	-8.3%	27.9	-14.0%	.
COc1ccc(-c2cc3nc(-c4ccccc4)cc(N4CCCC(O)C4)n3n2)cc1 (stereo unspecified)	-24.2%	-0.4	16.4µM*	?	11.6µM*	3.6%
COC(=O)c1ccc(C(=O)NC2CCCc3c2cnn3-c2ccccc2F)nc1 (stereo unspecified)	4.6%	-1.1	5.17µM*	74.6	2.91µM*	11.8%
CCOc1ccccc1OCC(=O)OCC(=O)c1c(N)n(CC(C)C)c(=O)n(C)c1=O	.	0.9	?	6.3	18.4µM*	.
